# From PMC7862700, “An all-to-all approach to the identification of sequence-specific readers for epigenetic DNA modifications on cytosine”
# What was measured:
# Assay in all cases: DAPPL (digital affinity profiling via proximity ligation, sequencing); 10 mM Tris-HCl pH 7.5, 50 mM NaCl, 1 mM DTT, 4% glycerol, room temperature, 30 min; GST-TFs on glutathione beads, 16-mer random dsDNA library, 0.1% formaldehyde crosslink after washing; high values mean tight binding
# Conditions in all cases: protein: recombinant; tags: N-terminal GST; dsDNA, one strand shown
# [1] = target: T1, FLI1 (Homo sapiens, UniProt Q01543 1-452)
# T1 sequence: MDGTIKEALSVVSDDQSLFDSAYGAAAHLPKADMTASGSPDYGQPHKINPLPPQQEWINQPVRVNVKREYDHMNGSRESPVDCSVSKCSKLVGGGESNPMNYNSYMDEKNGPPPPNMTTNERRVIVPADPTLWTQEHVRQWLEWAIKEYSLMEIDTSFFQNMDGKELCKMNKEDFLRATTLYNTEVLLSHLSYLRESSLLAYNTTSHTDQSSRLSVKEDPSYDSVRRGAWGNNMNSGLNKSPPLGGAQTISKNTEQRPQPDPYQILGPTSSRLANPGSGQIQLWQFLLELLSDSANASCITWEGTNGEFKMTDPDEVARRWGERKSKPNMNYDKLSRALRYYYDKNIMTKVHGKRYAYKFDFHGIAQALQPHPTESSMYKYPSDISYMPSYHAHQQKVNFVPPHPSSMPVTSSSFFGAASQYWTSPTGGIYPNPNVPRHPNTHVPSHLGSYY
# In short: (§1)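 After expression in yeast as GST fusions, human transcription factors were bound to glutathione beads, DNA-barcoded and mixed with a tag-only sample. The pools were incubated with 200 nmole of a 16-mer random double-stranded DNA library in Tris/NaCl/DTT/glycerol buffer (30 min, room temperature), washed and crosslinked with 0.1% formaldehyde. Proximity ligation with BsaI/T4 ligase ran for 1 h at 37 °C, before PCR amplification and sequencing on an Illumina NextSeq500. Binding signal is a hexamer's read frequency for a factor divided by its frequency for the tag-only sample.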
# [2] = target: T2, ELK1 (Homo sapiens, UniProt P19419 1-428)
# T2 sequence: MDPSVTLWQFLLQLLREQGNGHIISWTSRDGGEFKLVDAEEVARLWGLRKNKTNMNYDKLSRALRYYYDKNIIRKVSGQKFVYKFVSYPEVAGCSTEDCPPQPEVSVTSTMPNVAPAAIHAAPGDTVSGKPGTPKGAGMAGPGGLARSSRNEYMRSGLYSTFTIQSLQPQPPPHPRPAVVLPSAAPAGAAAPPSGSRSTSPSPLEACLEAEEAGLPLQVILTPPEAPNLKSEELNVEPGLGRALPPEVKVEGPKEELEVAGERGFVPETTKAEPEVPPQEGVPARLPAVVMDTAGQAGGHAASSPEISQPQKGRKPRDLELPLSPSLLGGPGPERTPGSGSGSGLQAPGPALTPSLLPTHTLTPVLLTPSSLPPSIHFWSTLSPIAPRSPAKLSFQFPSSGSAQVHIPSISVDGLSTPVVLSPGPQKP
# In short: as §1
# [3] = target: T3, GABPA (Homo sapiens, UniProt Q06546 1-454)
# T3 sequence: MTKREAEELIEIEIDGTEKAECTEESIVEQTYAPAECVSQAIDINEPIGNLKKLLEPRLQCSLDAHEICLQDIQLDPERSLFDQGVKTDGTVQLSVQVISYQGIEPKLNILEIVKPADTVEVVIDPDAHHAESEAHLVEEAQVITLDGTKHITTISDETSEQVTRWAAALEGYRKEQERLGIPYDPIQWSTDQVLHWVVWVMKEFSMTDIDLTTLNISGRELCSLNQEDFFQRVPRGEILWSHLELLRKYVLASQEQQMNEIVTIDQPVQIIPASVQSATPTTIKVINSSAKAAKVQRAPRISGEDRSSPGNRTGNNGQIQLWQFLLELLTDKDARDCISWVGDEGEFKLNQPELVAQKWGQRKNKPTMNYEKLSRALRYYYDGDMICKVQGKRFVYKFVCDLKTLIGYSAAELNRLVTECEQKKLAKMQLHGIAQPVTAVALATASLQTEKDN
# In short: as §1
# [4] = target: T4, ERG (Homo sapiens, UniProt P11308 1-479)
# T4 sequence: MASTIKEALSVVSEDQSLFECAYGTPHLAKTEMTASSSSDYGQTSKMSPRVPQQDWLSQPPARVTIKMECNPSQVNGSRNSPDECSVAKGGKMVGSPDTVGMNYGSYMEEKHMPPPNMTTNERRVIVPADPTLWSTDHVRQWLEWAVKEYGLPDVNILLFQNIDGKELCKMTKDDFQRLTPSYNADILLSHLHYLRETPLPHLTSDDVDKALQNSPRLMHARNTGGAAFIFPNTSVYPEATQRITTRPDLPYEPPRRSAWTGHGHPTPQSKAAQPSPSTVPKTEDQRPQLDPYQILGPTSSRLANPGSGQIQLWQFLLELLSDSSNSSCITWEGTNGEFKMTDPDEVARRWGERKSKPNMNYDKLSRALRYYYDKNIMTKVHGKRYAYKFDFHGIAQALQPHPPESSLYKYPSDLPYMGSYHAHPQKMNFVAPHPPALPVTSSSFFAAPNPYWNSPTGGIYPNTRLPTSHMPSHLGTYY
# In short: as §1
# [5] = target: ELF1 (Homo sapiens, UniProt P32519 1-619)
# In short: as §1
# [6] = target: T5, EHF (Homo sapiens, UniProt Q9NZC4 1-300)
# T5 sequence: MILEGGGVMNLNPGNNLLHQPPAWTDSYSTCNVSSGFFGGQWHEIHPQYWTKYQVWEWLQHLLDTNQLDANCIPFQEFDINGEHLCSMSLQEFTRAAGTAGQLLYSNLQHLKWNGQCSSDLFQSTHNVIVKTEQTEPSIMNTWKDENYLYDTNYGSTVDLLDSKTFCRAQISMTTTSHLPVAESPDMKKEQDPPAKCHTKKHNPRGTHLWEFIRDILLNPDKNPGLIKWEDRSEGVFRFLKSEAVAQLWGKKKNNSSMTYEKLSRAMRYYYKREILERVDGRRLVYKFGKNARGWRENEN
# In short: as §1
# [7] = target: SPI1 (Homo sapiens, UniProt P17947 1-270)
# In short: as §1
# [8] = target: SPIB (Homo sapiens, UniProt Q01892 1-262)
# In short: as §1
# [9] = target: T6, ELK3 (Homo sapiens, UniProt P41970 1-407)
# T6 sequence: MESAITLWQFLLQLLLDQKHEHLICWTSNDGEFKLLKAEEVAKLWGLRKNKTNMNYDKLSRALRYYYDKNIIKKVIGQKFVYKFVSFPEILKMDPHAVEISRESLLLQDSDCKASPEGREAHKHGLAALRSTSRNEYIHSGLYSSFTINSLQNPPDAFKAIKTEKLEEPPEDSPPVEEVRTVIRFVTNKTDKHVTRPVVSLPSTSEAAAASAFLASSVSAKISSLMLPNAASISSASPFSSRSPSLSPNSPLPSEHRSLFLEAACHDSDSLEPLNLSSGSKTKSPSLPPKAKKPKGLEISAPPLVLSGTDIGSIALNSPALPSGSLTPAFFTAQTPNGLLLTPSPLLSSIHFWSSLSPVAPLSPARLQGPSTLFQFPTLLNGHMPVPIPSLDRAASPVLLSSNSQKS
# In short: as §1
# [10] = target: T7, FEV (Homo sapiens, UniProt Q99581 1-238)
# T7 sequence: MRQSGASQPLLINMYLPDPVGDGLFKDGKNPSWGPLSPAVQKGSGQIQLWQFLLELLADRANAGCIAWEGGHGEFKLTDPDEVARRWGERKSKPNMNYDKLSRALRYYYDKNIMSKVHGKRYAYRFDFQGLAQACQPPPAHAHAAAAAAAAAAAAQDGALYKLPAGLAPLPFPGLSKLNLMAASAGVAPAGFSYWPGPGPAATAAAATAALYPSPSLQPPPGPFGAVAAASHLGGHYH
# In short: as §1
# [11] = target: ETV5 (Homo sapiens, UniProt P41161 1-510)
# In short: as §1
# [12] = target: T8, SPIC (Homo sapiens, UniProt Q8N5J4 1-248)
# T8 sequence: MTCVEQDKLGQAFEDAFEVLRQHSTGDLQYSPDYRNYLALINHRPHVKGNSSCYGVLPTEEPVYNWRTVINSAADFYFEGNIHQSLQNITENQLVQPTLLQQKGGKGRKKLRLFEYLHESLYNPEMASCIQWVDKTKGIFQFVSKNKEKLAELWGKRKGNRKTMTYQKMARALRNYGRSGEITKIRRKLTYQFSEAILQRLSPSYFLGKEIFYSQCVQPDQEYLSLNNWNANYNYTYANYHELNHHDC
# In short: as §1
# [13] = target: ELF4 (Homo sapiens, UniProt Q99607 1-663)
# In short: as §1
# [14] = target: ETV1 (Homo sapiens, UniProt P50549 1-477)
# In short: as §1
# [15] = target: T9, ERF (Homo sapiens, UniProt P50548 1-548)
# T9 sequence: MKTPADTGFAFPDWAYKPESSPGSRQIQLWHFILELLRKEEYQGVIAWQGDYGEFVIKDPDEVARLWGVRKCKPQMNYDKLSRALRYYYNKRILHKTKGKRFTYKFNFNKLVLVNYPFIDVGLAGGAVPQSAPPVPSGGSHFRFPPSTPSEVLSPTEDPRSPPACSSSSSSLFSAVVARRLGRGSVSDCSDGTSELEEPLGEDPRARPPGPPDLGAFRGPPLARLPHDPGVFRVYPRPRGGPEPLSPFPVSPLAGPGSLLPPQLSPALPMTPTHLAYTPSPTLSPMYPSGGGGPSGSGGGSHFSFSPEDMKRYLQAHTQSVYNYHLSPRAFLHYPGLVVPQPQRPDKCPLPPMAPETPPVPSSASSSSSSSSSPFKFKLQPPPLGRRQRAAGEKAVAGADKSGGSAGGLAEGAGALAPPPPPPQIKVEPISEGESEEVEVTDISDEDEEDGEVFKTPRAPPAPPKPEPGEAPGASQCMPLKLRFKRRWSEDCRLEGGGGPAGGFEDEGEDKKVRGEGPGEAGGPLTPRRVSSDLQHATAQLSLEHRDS
# In short: as §1
# [16] = target: T10, ETV3L (Homo sapiens, UniProt Q6ZN32 1-361)
# T10 sequence: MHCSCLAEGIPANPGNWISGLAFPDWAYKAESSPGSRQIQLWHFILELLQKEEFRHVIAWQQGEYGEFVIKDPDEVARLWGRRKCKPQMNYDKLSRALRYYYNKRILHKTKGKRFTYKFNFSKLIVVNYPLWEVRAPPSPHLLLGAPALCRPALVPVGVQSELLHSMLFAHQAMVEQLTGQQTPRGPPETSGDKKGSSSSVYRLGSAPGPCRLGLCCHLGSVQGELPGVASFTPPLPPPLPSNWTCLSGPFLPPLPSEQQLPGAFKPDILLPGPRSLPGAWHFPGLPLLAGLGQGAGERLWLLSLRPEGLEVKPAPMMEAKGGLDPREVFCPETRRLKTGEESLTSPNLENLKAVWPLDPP
# In short: as §1
# [17] = target: T11, ETS2 (Homo sapiens, UniProt P15036 1-469)
# T11 sequence: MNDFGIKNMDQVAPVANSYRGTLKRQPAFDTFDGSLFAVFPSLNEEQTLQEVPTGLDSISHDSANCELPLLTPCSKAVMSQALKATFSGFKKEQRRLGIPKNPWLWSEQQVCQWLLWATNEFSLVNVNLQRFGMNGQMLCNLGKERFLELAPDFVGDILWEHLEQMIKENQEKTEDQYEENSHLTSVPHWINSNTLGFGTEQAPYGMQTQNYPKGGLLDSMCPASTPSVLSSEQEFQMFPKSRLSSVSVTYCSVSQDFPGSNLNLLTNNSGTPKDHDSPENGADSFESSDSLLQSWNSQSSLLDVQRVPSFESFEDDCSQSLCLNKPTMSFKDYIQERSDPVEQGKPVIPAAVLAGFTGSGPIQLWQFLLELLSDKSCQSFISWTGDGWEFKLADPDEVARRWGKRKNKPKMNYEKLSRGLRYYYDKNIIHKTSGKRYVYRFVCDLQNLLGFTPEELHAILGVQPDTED
# In short: as §1
# [18] = target: T12, SPDEF (Homo sapiens, UniProt O95238 1-335)
# T12 sequence: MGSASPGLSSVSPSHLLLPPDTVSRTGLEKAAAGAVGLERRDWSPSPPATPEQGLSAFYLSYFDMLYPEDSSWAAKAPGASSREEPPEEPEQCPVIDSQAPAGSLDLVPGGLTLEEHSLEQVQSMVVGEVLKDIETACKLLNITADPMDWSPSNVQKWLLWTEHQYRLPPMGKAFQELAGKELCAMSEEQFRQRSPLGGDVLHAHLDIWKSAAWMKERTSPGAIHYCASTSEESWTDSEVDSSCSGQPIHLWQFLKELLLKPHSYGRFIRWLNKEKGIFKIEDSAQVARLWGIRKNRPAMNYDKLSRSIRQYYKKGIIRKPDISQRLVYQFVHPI
# In short: as §1
# [19] = target: T13, ETV3 (Homo sapiens, UniProt P41162-2 1-143)
# T13 sequence: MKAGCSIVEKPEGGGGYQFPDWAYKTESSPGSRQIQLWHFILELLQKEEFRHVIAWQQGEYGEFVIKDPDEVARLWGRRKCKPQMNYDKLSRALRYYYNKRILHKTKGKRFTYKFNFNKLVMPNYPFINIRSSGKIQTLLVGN
# In short: as §1
# [20] = target: ETV6 (Homo sapiens, UniProt P41212 1-452)
# In short: as §1
# Sequence of ELF4 (Q99607 whole entry): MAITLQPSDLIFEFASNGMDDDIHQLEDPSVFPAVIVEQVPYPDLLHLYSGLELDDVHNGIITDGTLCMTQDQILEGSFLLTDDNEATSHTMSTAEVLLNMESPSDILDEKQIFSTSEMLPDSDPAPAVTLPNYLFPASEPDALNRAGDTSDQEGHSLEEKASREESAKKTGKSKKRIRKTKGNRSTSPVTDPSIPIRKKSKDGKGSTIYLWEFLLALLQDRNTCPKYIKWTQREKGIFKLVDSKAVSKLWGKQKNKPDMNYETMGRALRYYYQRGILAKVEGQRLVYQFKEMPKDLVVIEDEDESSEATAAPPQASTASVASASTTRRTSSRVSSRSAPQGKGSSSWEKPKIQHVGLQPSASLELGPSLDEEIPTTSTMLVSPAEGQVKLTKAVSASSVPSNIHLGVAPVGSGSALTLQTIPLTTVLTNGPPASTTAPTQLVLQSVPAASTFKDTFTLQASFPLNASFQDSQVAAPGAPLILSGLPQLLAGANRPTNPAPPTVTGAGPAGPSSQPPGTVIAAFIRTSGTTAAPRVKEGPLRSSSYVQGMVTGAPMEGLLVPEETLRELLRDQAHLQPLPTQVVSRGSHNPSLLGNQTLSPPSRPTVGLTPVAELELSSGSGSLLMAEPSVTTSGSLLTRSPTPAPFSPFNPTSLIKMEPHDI
# Sequence of ETV5 (P41161 whole entry): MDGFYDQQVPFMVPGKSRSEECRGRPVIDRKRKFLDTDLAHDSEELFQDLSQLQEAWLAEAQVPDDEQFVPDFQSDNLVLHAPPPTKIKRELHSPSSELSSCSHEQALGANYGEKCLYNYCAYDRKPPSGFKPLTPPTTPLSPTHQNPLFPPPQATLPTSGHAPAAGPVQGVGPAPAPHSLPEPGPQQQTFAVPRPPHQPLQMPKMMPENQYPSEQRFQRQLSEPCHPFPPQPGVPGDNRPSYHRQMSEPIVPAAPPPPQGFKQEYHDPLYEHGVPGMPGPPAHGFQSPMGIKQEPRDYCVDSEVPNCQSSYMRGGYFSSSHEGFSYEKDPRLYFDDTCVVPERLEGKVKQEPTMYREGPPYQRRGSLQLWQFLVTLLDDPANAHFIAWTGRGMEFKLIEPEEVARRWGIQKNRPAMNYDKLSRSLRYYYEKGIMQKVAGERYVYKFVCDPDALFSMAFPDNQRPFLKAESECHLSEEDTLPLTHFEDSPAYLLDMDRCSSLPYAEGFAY
# Sequence of SPIB (Q01892 whole entry): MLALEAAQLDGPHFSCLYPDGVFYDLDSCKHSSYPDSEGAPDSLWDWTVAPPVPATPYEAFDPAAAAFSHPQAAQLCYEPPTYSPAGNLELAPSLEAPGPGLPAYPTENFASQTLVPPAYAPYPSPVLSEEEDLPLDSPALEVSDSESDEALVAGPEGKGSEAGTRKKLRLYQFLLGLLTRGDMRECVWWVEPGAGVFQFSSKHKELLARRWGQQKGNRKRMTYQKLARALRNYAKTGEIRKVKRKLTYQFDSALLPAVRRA
# Sequence of ELF1 (P32519 whole entry): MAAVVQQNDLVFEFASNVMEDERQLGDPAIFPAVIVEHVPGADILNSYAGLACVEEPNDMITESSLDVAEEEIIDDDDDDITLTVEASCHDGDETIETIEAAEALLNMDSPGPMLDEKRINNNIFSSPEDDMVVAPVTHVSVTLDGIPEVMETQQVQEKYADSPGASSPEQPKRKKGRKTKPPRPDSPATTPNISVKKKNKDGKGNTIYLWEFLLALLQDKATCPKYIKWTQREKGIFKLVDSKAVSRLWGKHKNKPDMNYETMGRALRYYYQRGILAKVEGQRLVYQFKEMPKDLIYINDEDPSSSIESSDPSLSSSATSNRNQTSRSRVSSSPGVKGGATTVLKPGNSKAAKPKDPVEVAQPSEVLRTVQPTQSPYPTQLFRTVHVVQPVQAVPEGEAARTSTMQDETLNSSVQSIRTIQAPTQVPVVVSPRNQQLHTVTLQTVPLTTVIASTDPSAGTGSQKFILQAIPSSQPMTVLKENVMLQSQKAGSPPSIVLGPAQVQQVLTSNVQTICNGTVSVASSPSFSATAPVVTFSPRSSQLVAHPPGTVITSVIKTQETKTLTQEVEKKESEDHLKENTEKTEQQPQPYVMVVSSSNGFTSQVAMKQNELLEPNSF
# Sequence of ETV1 (P50549 whole entry): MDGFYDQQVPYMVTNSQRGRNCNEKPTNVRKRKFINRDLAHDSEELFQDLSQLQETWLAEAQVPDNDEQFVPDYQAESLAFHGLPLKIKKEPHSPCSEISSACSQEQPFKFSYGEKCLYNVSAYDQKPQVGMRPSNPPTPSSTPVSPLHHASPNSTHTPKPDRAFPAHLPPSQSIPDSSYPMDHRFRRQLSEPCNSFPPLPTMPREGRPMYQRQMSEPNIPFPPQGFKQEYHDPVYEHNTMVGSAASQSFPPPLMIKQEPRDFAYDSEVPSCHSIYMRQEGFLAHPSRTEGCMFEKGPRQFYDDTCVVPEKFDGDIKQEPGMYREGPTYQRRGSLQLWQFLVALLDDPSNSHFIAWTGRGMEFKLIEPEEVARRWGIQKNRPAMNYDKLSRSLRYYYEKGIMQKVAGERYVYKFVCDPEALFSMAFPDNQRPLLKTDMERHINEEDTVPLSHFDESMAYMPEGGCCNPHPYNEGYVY
# Sequence of ETV6 (P41212 whole entry): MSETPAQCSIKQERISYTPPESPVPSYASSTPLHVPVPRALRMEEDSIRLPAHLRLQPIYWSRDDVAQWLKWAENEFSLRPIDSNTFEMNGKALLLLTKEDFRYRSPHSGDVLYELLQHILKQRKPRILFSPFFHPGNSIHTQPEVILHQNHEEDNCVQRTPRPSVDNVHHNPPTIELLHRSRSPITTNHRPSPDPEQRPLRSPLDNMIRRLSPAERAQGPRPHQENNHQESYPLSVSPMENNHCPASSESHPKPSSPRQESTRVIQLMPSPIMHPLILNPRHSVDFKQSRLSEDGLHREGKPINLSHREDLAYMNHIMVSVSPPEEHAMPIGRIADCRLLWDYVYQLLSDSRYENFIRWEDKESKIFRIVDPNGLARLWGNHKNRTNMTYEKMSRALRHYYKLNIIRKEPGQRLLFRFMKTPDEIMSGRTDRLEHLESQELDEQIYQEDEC
sequence,measurement,setting,value
ATGGTG,binding signal,[1],"1.17 fold enrichment (6-mer frequency, TF over GST control)"
same,binding signal,[2],"1.27 fold enrichment (6-mer frequency, TF over GST control)"
same,binding signal,[3],"1.1 fold enrichment (6-mer frequency, TF over GST control)"
same,binding signal,[4],"1.19 fold enrichment (6-mer frequency, TF over GST control)"
same,binding signal,[5],"1.13 fold enrichment (6-mer frequency, TF over GST control)"
same,binding signal,[6],"1.17 fold enrichment (6-mer frequency, TF over GST control)"
same,binding signal,[7],"1.07 fold enrichment (6-mer frequency, TF over GST control)"
same,binding signal,[8],"1.01 fold enrichment (6-mer frequency, TF over GST control)"
same,binding signal,[9],"1.02 fold enrichment (6-mer frequency, TF over GST control)"
same,binding signal,[10],"1.06 fold enrichment (6-mer frequency, TF over GST control)"
same,binding signal,[11],"1.18 fold enrichment (6-mer frequency, TF over GST control)"
same,binding signal,[12],"1.2 fold enrichment (6-mer frequency, TF over GST control)"
same,binding signal,[13],"1.14 fold enrichment (6-mer frequency, TF over GST control)"
same,binding signal,[14],"1.11 fold enrichment (6-mer frequency, TF over GST control)"
same,binding signal,[15],"1.13 fold enrichment (6-mer frequency, TF over GST control)"
same,binding signal,[16],"1.04 fold enrichment (6-mer frequency, TF over GST control)"
same,binding signal,[17],"1.14 fold enrichment (6-mer frequency, TF over GST control)"
same,binding signal,[18],"1.14 fold enrichment (6-mer frequency, TF over GST control)"
same,binding signal,[19],"1.04 fold enrichment (6-mer frequency, TF over GST control)"
same,binding signal,[20],"1.11 fold enrichment (6-mer frequency, TF over GST control)"
